From PubChem BioAssay (NCATS)
Results filed as inconclusive are left out. Entries that show only a call come without a potency. Calls of active or inactive are those of the source. Calls come from the whole dose curve; as a rule, active = well fitted inhibition curve with a large enough effect; inconclusive = small, poorly fitted or top-dose-only effect; inactive = flat fitted curve, though single readings scatter.

Each molecule was assayed on Zika virus NS2B-NS3 protease (assay: Primary screen GU AMC qHTS for Zika virus inhibitors (AID 1347154; note: nearly all actives have a fitted effect of over 70% in size)). Details: Zika NS2B-NS3 unlinked protease, AMC fluorogenic substrate; series mostly up to 54.1 µM.
In short: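 Unlinked Zika NS2B hydrophilic domain–NS3 protease complex at 25 nM in 10 mM Tris-HCl pH 8.0, 0.01% Tween 20, with an AMC peptide substrate. Fluorescence change (340/450 nm) over 15 min at room temperature, normalized to controls, fitted to 4-parameter Hill.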

| SMILES | Potency |
| --- | --- |
| CCOC(=O)[C@H](CCc1ccccc1)N[C@@H](C)C(=O)N1[C@@H](C(=O)O)C[C@H]2CCC[C@@H]21 | inactive |
| CCCCCCCCCCCC(CC1OC(=O)C1CCCCCC)OC(=O)C(CC(C)C)NC=O (stereo unspecified) | inactive |
| O=[N+]([O-])c1cn2c(n1)OC[C@@H](OCc1ccc(OC(F)(F)F)cc1)C2 | inactive |
| CN(C)CCN1C(=O)c2cccc3cc(N)cc(c23)C1=O | inactive |
| COc1cc(OC)c(NC(=O)Nc2cc(C)on2)cc1Cl | inactive |
| NC[C@H]1O[C@H](O[C@H]2[C@@H](O)[C@@H](O[C@H]3O[C@H](CO)[C@@H](O)[C@H](N)[C@@H]3O)[C@H](N)C[C@@H]2N)[C@H](N)C[C@H]1O | inactive |
| COc1ccc2cc([S+]([O-])Cc3ncc(C)c(OC)c3C)nc2c1 | inactive |
| CC(C)(C)[N+]([O-])=Cc1ccc(S(=O)(=O)O)cc1S(=O)(=O)O | inactive |
| C[C@H](CCC(=O)O)[C@H]1CC[C@H]2[C@@H]3[C@H](O)C[C@@H]4C[C@H](O)CC[C@]4(C)[C@@H]3CC[C@]12C | inactive |
| OCc1ccccc1O[C@@H]1O[C@H](CO)[C@H](O)[C@H](O)[C@H]1O | inactive |
| C[C@H](NC(=O)C(C#N)=Cc1cccc(Br)n1)c1ccccc1 | inactive |
| CC(=O)O[C@]1(C(C)=O)CC[C@H]2[C@@H]3C=C(C)C4=CC(=O)CC[C@]4(C)[C@@H]3CC[C@@]21C | inactive |
| CC[C@H]1OC(=O)[C@H](C)[C@@H](O[C@H]2C[C@@](C)(OC)[C@@H](O)[C@H](C)O2)[C@H](C)[C@@H](O[C@@H]2O[C@H](C)C[C@H](N(C)C)[C@@H]2O)[C@](C)(OC)C[C@@H](C)C(=O)[C@H](C)[C@@H](O)[C@]1(C)O | inactive |
| C[C@@]12C[C@@]3(O)O[C@@H](O1)[C@]1(COC(=O)c4ccccc4)[C@@H]3C[C@@]12O[C@@H]1O[C@H](CO)[C@@H](O)[C@H](O)[C@@H]1O | inactive |
| Cc1cc(-c2nnc3n2CCCCC3)c(C)n1-c1ccccc1 | inactive |
| O=C(O)C(=O)Nc1cccc(C2=NN=N[N]2)c1 | inactive |
| CC(C)(O)CC[C@@H](O)[C@](C)(O)[C@H]1CC[C@@]2(O)C3=CC(=O)[C@@H]4C[C@@H](O)[C@@H](O)C[C@]4(C)[C@@H]3CC[C@]12C | inactive |
| COc1cc(N2CCC(C(N)=O)CC2)ccc1Nc1nc(N)c(Cl)c(Nc2ccccc2S(=O)(=O)C(C)C)n1 | inactive |

| SMILES | Potency |
| --- | --- |
| N#Cc1cc(NC(=O)Nc2nnc(-c3ccncc3)s2)ccc1-c1cn[nH]c1 | inactive |
| NC(=O)c1cccc(-c2cccc(OC(=O)NC3CCCCC3)c2)c1 | inactive |
| CC(C=CC=C(C)C=CC1=C(C)CCCC1(C)C)=CC=CC=C(C)C=CC=C(C)C=CC1=C(C)CCCC1(C)C | inactive |
| COc1ccc(CCC(=O)c2c(O)cc(O[C@@H]3O[C@H](CO)[C@@H](O)[C@H](O)[C@@H]3O[C@@H]3O[C@@H](C)[C@H](O)[C@@H](O)[C@@H]3O)cc2O)cc1O | inactive |
| O=C1CSC(=O)N1C(CCc1ccncc1)COc1ccc(-c2cccc([N+](=O)[O-])c2)cc1 (stereo unspecified) | inactive |
| CCCc1nc(C(C)(C)O)c(C(=O)O)n1Cc1ccc(-c2ccccc2-c2nn[nH]n2)cc1 | inactive |
| Cn1cc(C2=C(c3c4n(c5ccccc35)CCC(CN)C4)C(=O)NC2=O)c2ccccc21 (stereo unspecified) | inactive |
| COc1cc2c(Nc3ccc(Cl)c(Cl)c3F)ncnc2cc1OCC1C[C@@H]2CN(C)C[C@H]2C1 | inactive |
| CON=C(C(=O)N[C@@H]1C(=O)N2C(C(=O)O)=C(CSC(=O)c3ccco3)CS[C@H]12)c1csc(N)n1 | inactive |
| CCCCCN=C(N)NN=Cc1c[nH]c2ccc(OC)cc12 | inactive |
| c1coc(CNc2ncnc3nc[nH]c23)c1 | inactive |
| COC(=O)[C@H](CCCN=C(N)N)NS(=O)(=O)c1ccc(C)cc1 | inactive |
| c1ccc(CNc2nc(NCc3ccccc3)c3ccccc3n2)cc1 | inactive |
| OCCN1C[C@H](O)[C@@H](O)[C@H](O)[C@@H]1CO | inactive |
| O=c1[nH]c(=O)n([C@H]2C[C@@H](O)[C@@H](CO)O2)cc1C=CBr | inactive |
| CCCNS(=O)(=O)Nc1ncnc(OCCOc2ncc(Br)cn2)c1-c1ccc(Br)cc1 | inactive |
| NC(=O)c1ncn([C@@H]2O[C@H](CO)[C@@H](O)[C@@H]2O)c1O | inactive |
| C#C[C@]1(O)CC[C@@H]2[C@@H]3CCc4cc(O)ccc4[C@H]3CC[C@@]21C | inactive |
